# Screening results (PubChem)
# This is a sample that favours compounds with a hit; in the whole collection about 18% have one here.
# TDP1 block: TDP1 (human) enzyme inhibition | Q9NUW8 | recombinant TDP1, AlphaScreen DNA substrate cleavage | Potency, µM (titrated, usually from 130 µM), for the others: top-dose activity change, negative = inhibition, actives largely listed as inhibitors | hit rate 0.28% among 350,000; note: nearly all actives have a fitted effect of over 40% in size
#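 Recombinant human Tdp1 (E. coli-expressed, 1 nM final) preincubated with compounds 15 min at room temperature, then 5'-biotin/3'-phosphotyrosine-FITC DNA substrate (15 nM final) added for 5 min. AlphaScreen beads (10 ug/ml final) added 10 min; cleavage lowers signal.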
# DT40 TDP1 no CPT: qHTS for Inhibitors of human tyrosyl-DNA phosphodiesterase 1 (TDP1): qHTS in cells in absence of CPT; hit rate 15% among 420,000; AID 686978, 2013; Potency, µM (doses to about 46.2 µM), without a hit: top-dose activity change, negative = growth inhibition, hits mostly inhibitors; DT40 Tdp1-/- hTDP1 cells, no CPT, ATP luminescence, 48 h; note: nearly all actives have a fitted effect of over 55% in size
#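 Chicken DT40 Tdp1-/- cells stably complemented with human TDP1 were seeded at 400 cells/well with DMSO in place of 20 nM camptothecin. After compound pinning, cells grew at least 48 hr at 37 °C; viability read by CellTiter-Glo luminescence.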
# KAT2A inh: GCN5L2 (KAT2A) acetyltransferase inhibition; AID 504327; GCN5L2 HAT assay, ThioGlo1 CoA-SH fluorescence; Q92830; hit rate 0.21% among 390,000; Potency, µM (highest dose often 58.9 µM), for inactives: at the top dose activity change, negative = inhibition, usual class: inhibitors
#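 Enzyme at 20nM final was mixed with library compounds for 15 min at room temperature. Peptide H3(1-25) at 75uM, acetyl-CoA at 70uM and ThioGlo1 at 50uM were then added. Plates were read immediately and after 20 min (Ex340nm/Em540nm).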
# DT40 TDP1 CPT: growth inhibition of DT40 Tdp1-/-;hTDP1 cells with camptothecin (screen for TDP1 inhibitors); Potency, µM (series often up to 46.2 µM), inactives show at the top dose activity change, negative = growth inhibition, most hits filed as inhibitors; chicken DT40 Tdp1-/-;hTDP1 cells + 20 nM CPT, ATP luminescence, 48 h; AID 686979; hit rate 12% among 420,000; note: nearly all actives have a fitted effect of over 55% in size
#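 Cell growth measured by CellTiter-Glo luminescence after a minimum 48 h, 37 C compound exposure with 20 nM CPT in Tdp1-knockout DT40 cells stably expressing hTDP1, seeded 400/well; qHTS titration format.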
# VDR inhibitor: vitamin D3 receptor (human) inhibition; hit rate 0.93% among 400,000; AID 504847; Potency, µM, without a hit: max response, negative = inhibition, most hits filed as inhibitors; VDR-SRC2-3 peptide fluorescence polarization, 2 h
# Target sequence (P11473 whole entry, looked up): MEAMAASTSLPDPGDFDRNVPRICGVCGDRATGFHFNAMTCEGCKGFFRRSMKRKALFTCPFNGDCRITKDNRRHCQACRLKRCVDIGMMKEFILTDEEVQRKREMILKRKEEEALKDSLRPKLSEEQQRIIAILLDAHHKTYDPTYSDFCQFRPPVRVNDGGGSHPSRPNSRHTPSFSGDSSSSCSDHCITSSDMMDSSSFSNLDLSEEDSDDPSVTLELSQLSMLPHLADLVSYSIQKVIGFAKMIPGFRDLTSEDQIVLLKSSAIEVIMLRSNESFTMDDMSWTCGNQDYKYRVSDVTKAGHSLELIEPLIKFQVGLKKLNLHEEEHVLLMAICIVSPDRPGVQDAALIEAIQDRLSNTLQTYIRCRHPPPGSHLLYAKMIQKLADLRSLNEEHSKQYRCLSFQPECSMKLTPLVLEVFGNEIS
#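 Inhibition of the VDR/SRC2-3 peptide interaction is quantified by fluorescence polarization. Compounds (23 nl, pintool) incubate with the reagents for 2 hours at ambient room temperature.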
# PLK1 PBD block: blocks phosphopeptide binding to human PLK1 polo-box domain | Plk1 PBD binding of FITC phosphopeptide, fluorescence polarization | Potency, µM, for the others: max response, negative = inhibition, most hits filed as inhibitors | hit rate 2.8% among 360,000 | AID 720504; note: series mostly up to about 57 µM; nearly all actives have a fitted effect of over 65% in size
# * hit, by the source's call; ? = inconclusive; / = no result given; [ ] = remark or other dose. Calls come from the whole dose curve; as a rule, active = well fitted curve in the direction sought with a large enough effect; inconclusive = small, poorly fitted or top-dose-only effect, or another doubt; inactive = no such curve, though single readings can be large; an effect the other way counts as inactive or inconclusive. % is set by controls: 0 for no effect and ±100 for the full control effect; potency is the fitted concentration of half-maximal effect.
SMILES,TDP1 block,DT40 TDP1 no CPT,KAT2A inh,DT40 TDP1 CPT,VDR inhibitor,PLK1 PBD block
O=C(Cn1cc(C(=O)c2ccco2)c2ccccc21)Nc1ccc(Br)cc1,0%,?,4%,?,-7%,/
O=C(/C=C/c1ccco1)OCC(=O)c1ccc(OC(F)F)cc1,-3%,1%,-15%,-5%,6%,-6%
CC1CCCC(NC(=S)Nc2cccc(S(=O)(=O)N(C)C)c2)C1C (centres undefined),3%,18µM*,-4%,?,21%,-13%
Cc1ccc(NC(=O)c2ccc(-c3nn(C)c(=O)c4ccccc34)cc2)cc1,2%,?,0%,21µM*,3%,4%
CCOC(=O)c1c(C)[nH]c(C(=O)OCC(=O)NCc2ccco2)c1C,/,23µM*,/,18µM*,/,1%
CCOc1cc2[nH]c(=O)n(CCCC(=O)N3CCN(c4ccc(OC)cc4)CC3)c(=O)c2cc1OCC,-2%,21µM*,-15%,?,13%,/
Cc1cccc(NS(=O)(=O)c2c(C(=O)N3CCOCC3)c(C)n(C)c2C)c1C,4%,21%,-5%,?,-11%,?
O=C(C1=NOC(CNc2ncc(C(F)(F)F)cc2Cl)C1)N1CCOCC1 (centres undefined),3%,-9%,25%,0.46µM*,20%,-7%
COC(=O)c1ccc(-c2cccc3c2OC(CNC(=O)c2ccc4c(c2)OCCO4)C3)nc1 (centres undefined),/,-8%,/,-22%,/,/
COc1cc2[nH]c(-c3ccc(C)cc3)cc(=O)c2cc1OC,-1%,?,-14%[88.6 µM],-26%,2%,-2%
CCOC(=O)[C@]12CCC=C1N(CCC1=CCCCC1)C(=O)[C@H](CC(=O)NCCC(C)C)C2,/,16µM*,/,?,/,-7%
COCCCNC(=O)C(=O)NC1CCCCCC1,0%,3%,0%,9%,2%,-23%
COc1cc(/C=C2\SC(=Nc3ccc(Cl)c(C(=O)O)c3)NC2=O)c(Br)c(Br)c1O,8.9µM*,3%,?,-1%,?,71%
COC(=O)CN1C(=O)[C@H]2[C@@H](/C=C/c3ccccc3)N3C(=O)CN(Cc4ccc(-c5ccccc5)cc4)C(=O)[C@@]3(C)[C@H]2C1=O,2%,?,-14%,26µM*,-2%,-17%
Cc1noc(C)c1C(=O)N1CCCC(C)(C(=O)NS(=O)(=O)C2CC2)C1 (centres undefined),/,?,/,-30%,/,-6%
O=C1OC2(CCCCC2)OC(=O)C1=CNc1ccc2c(c1)OCO2,4%,-15%,0%,-23%,1%,-4%
CCOC(=O)C1=C(CSc2nc(-c3ccccc3)ccc2C#N)OC(N)=C(C#N)C1c1ccc(OC)cc1 (centres undefined),3%,9.2µM*,-7%,8.2µM*,31%,4%
CC(=O)Nc1ccc(-n2nnnc2SCC(=O)Nc2cccc(NC(=O)c3ccco3)c2)cc1,/,-1%,3%,-15%,24%,-14%
O=C(Cc1ccc(F)cc1)Nc1nc(-c2ccc(F)c(F)c2)cs1,/,?,-3%,8.2µM*,-21%,-23%
Cc1ccc(NC(=O)C2CCCN(S(=O)(=O)c3ccc4c(c3)CCCC(=O)N4)C2)cc1N(C)C (centres undefined),7%,/,-4%,/,13%,/
CCOCCCN(Cc1ccco1)S(=O)(=O)c1csc(C(N)=O)c1,2%,1%,-6%,-12%,13%,4%
Cc1c(Cl)ccc2sc(N3CCN(C(=O)C4CC4)CC3)nc12,-3%,5.8µM*,-10%,12µM*,6%,/
NS(=O)(=O)c1ccc(N2CCCC2=O)c([N+](=O)[O-])c1,3%,-10%,-3%,8%,20%,-12%
O=S(=O)(c1cccs1)N1CN(Cc2cccs2)c2nc3ccccc3nc21,0%,16µM*,-12%,?,5%,-13%
COc1ccc(-c2cc(-c3ccc(Cl)cc3)c(C#N)c(SCC(=O)O)n2)cc1,/,?,?,?,-15%,?
SMILES,TDP1 block,DT40 TDP1 no CPT,KAT2A inh,DT40 TDP1 CPT,VDR inhibitor,PLK1 PBD block
CCN(CC)S(=O)(=O)c1ccc(Cl)c(C(=O)Nc2cc(C)nn2-c2ccccc2C(F)(F)F)c1,3%,/,15%,/,/,/
O=C(COCc1cc(-c2cccs2)on1)N1CCN(c2ccccc2)CC1,-2%,?,-3%,?,8%,/
CCOC(=O)N1CCc2c(sc3c2c(=O)n(-c2ccc(CC)cc2)c(=O)n3CC(=O)Nc2ccc(C)cc2)C1,-1%,?,2%,?,0%,/
Cc1c(Cl)cccc1NS(=O)(=O)c1cc2c(cc1Cl)CCC(=O)N2,1%,/,/,/,/,/
CCOC(=O)C1(Cc2ccc(Cl)cc2)CCN(C(=O)CCc2cnccn2)CC1,0%,-29%,-25%,-13%,-9%,-15%
COc1cccc(CNC(=O)c2ccc(-n3c(C)cc4c3CCCC4)cc2)c1,9%,16µM*,-5%,-83%,12%,/
CCOc1ccc2nc(Cl)c(/C=C/C(=O)c3ccco3)cc2c1,7%,15µM*,-4%,10µM*,?,-6%
CCOc1ncccc1C(=O)Nc1ccc(Cl)c(S(=O)(=O)N2CCCC2)c1,3%,21µM*,0%,21µM*,3%,-12%
O=C(O)c1ccc(/C=N/N2CCN(C3c4ccccc4-c4ccccc43)CC2)cc1,4%,4%,0%,-15%,-14%,?
CC(C)(C)c1ccc(NC(=O)N2CCCN(c3ccc([N+](=O)[O-])cn3)CC2)cc1,6%,26µM*,-9%,?,1%,-6%
CC1(C)CC(=O)C2=C(C1)c1c(ccc3ccccc13)NC2c1ccc(Br)o1 (centres undefined),2%,21µM*,-11%,?,13%,?
c1ccc(N2CCN(c3nc4cc5c(cc4s3)OCO5)CC2)cc1,1%,-26%,-9%,-10%,?,27µM*
COc1ccc(-c2nc(-c3ccccc3)c(-c3ccccc3)[nH]2)cc1Br,2%,13µM*,-11%,18µM*,-2%,/
COc1ccc2c(CNCCc3cccs3)c(C(=O)O)n(Cc3ccccc3C)c2c1,3%,5.2µM*,-9%,8.2µM*,8%,/
Cc1c(C(=O)NC(C)CCc2ccccc2)cccc1[N+](=O)[O-] (centres undefined),3%,?,-15%,?,-5%,12µM*
